“And” between values parts separate entries of the source, which are not always exact repeats. Equal values may be shown once. Where a name gives a salt, the structure may show the parent alone.
How the values were obtained:
Assay in all cases: cell viability relative to vehicle control; higher = less cytotoxic
Conditions in all cases: 10 µM
[1] = test system: K562
Method in brief: (§1)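 Mutant clones made by CRISPR editing and their isogenic wild-type counterparts, from four leukaemia lines, were exposed to a single 10 µM dose of each library compound for 48 h. The supernatant was then removed and CellTiter-Glo luminescence was read. Viability was reported as percent of the on-plate vehicle control.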

[2] = test system: MARIMO
Method in brief: as §1

[3] = test system: MOLM14
Method in brief: as §1

[4] = test system: OCI-AML2
Method in brief: as §1

SMILES | cell viability ([1]; SRSF2 genotype: SRSF2 P95H/wt) | cell viability ([1]; SRSF2 genotype: SRSF2 wt/wt) [%] | cell viability ([2]; SRSF2 genotype: SRSF2 P95H/wt) [%] | cell viability ([2]; SRSF2 genotype: SRSF2 wt/wt) [%] | cell viability ([3]; SRSF2 genotype: SRSF2 P95H/wt) [%] | cell viability ([3]; SRSF2 genotype: SRSF2 wt/wt) [%] | cell viability ([4]; SRSF2 genotype: P95H/wt) [%] | cell viability ([4]; SRSF2 genotype: wt/wt) [%]
CN(C)CCCN1c2ccccc2Sc2ccc(Cl)cc21 [Chlorpromazine HCl] | 75.5% and 73.7% | 65.6 | 40.4 | 44.1 | 40.7 | 43.7 | 25.3 | 28.6
CCOC(=O)N1CCN(c2ccc(OC[C@H]3CO[C@](Cn4ccnc4)(c4ccc(Cl)cc4Cl)O3)cc2)CC1 [Elubiol] | 43.3% and 36.5% | 41.8 | 29.3 | 28.8 | 39 | 21.1 | 10.3 | 15.9
O=C(/C=C/c1cncc(F)c1)c1c(-c2ccccc2)c2cc(Cl)ccc2[nH]c1=O | 6.82% and 5.38% | 2.2 | 3.3 | 0.38 | 0.08 | 0.04 | 0.13 | 0.16
O=C(/C=C\n1cnc(-c2cc(C(F)(F)F)cc(C(F)(F)F)c2)n1)NNc1ccccn1 [Verdinexor (KPT-335)] | 11.8% and 21.6% | 14.7 | 24.4 | 22.1 | 2.16 | 1.01 | 4.7 | 9.56
C[C@@H]1COC(Nc2ccc3ncnc(Nc4ccc(OCc5nccs5)c(Cl)c4)c3c2)=N1 [Varlitinib] | 86.5% and 83.2% | 88.1 | 89.2 | 109 | 91.7 | 96.3 | 87 | 88.2
Oc1ccc(CC2NCCc3cc(O)c(O)cc32)cc1 (stereo not given) [Higenamine hydrochloride] | 92.4% and 103% | 98 | 105 | 98.5 | 79.8 | 89.7 | 94.9 | 102
O=C1NC(=O)/C(=C/c2ccc3nccc(-c4ccncc4)c3c2)S1 | 62.8% and 84% | 69.7 | 54.6 | 50.5 | 40.1 | 42 | 25.4 | 28.8
Cc1nn(C)c(COc2ccc(N3CCN(S(=O)(=O)N(C)C)CC3)cc2)c1-c1cccc2c(CCCOc3cccc4ccccc34)c(C(=O)O)n(CCN3CCOCC3)c12 | 93.7% and 106% | 99.8 | 101 | 107 | 98.3 | 101 | 103 | 103
CN1C(C(=O)Nc2ccccn2)=C(O)c2sc(Cl)cc2S1(=O)=O [Lornoxicam (Xefo)] | 94.3% and 91.8% | 87.5 | 87.2 | 95.8 | 91 | 87.8 | 92.8 | 94.5
Cc1cc(/C=C/C#N)cc(C)c1Nc1ccnc(Nc2ccc(C#N)cc2)n1 [Rilpivirine] | 35.2% and 46.8% | 50.1 | 61.8 | 59.8 | 49.6 | 43.9 | 44.2 | 48
